Data published in PubChem BioAssay AID743398 (Broad Institute, 2014).
Hit rate of the full screen: of about 300,000 compounds, about 3,600 (1.2%) were called active. For the sample, actives were picked, then their nearest neighbours and some compounds at random. Values without a mark were called inactive. Cut-off read from the data, not from the text of the source: active = activation above about 30% (passing the limit was not always enough); inconclusive = no clear call, values can overlap the other calls.

assay: Wnt/beta-catenin pathway activators, primary screen, cell-based, plate reader, single point (AID 743398); conditions: Wnt/beta-catenin reporter cell assay, activator, at 9.35 µM, hits give high values;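 note: 0% = neutral control wells and 100% = positive control wells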

| SMILES | activation |
| --- | --- |
| CC[C@H](C)[C@H]1CNC(=O)C(=O)N1CC1CCN(CCc2ccc(OC)c(OC)c2)CC1 | -3.36% |
| Cc1ccn(-c2cccc(-n3ccc(C)n3)n2)n1 | 57.6% (active) |
| Cc1nc(NC(=O)C(C)(C)C)sc1[N+](=O)[O-] | -2.63% |
| COC(=O)c1c(NC(C)=O)sc(C(=O)Nc2ccccc2OC)c1C | -1.17% |
| Cn1ccc(NC(=O)Nc2ccc(Cl)cc2)n1 | 20.1% |
| Cc1ccc(NC(=O)c2ccco2)cc1 | -2.54% |
| O=C(NNC(=O)c1cc2c(s1)CCCC2)c1ccccc1 | 27.6% |
| CC1Cc2ccccc2N1CC(=O)Nc1ccc(S(N)(=O)=O)cc1 (stereo not drawn) | 39% (active) |
| Nc1[nH]c(C(=O)c2ccccc2)c(-c2ccc(Cl)cc2Cl)c1C(=O)c1ccccc1 | 3.74% |
| Cn1c(=NC(=O)C2CC2)sc2cc(F)cc(F)c21 | 7.6% |
| O=C(NCCc1c[nH]c2ccccc12)c1cccc(Br)c1 | 0.278% |
| O=C1NC[C@H](Cc2ccc(O)cc2)N(C[C@@H]2CCCN2C[C@H](Cc2ccccc2)N2C[C@H](Cc3ccccc3)N(CC3CCCCC3)C(=O)C2=O)C1=O | -2.18% |
| O=C(COC(=O)c1ccccc1)c1ccc2c(c1)OCCO2 | -3.49% |
| Cn1c(CCN2CCCC2)nc2cc(NS(=O)(=O)c3ccccc3)ccc21 | 2.48% |
| COCC1CCCCN1C(=O)c1cc(COc2ccc(C)c(C)c2)on1 (stereo not drawn) | 28.7% |
| CC(C)(C)C(c1nc2ccccc2[nH]1)n1c(Cc2csc3ccccc23)nc2ccccc21 (stereo not drawn) | 15.7% |
| COC(=O)[C@]12CCCCC=C1N(Cc1ccccc1)C(=O)[C@H](CC(=O)NCc1ccc(C)o1)C2 | -1.58% |
| COc1ccc(C2=Nc3ccccc3NC(=O)C2N(C(=O)c2cc3ccccc3[nH]2)c2ccccc2)cc1 (stereo not drawn) | 23.9% |
| COC(=O)[C@]12C[C@H](CC(=O)NCc3ccc(OC)c(OC)c3)C(=O)N(Cc3ccccc3)C1=C[C@H](C(C)C)O[C@@H]2C1CC1 | -0.346% |
| COc1ccccc1N1CCN(C(=O)Cn2nnc(-c3cccs3)n2)CC1 | -9.59% |

| SMILES | activation |
| --- | --- |
| Cc1ccc2c(N)c(C(=O)c3ccccc3)sc2n1 | 22.1% |
| CC(=NNC(N)=O)c1ccc(Cl)c(-n2cccc2)c1 | -7.68% |
| COC(=O)c1sccc1NN1C(=O)c2ccccc2C1=O | 40.2% (active) |
| CC(C)C1CCN(C(=O)C2CCC(=O)N(C3CCCCCC3)C2)CC1 (stereo not drawn) | 0.269% |
| CCn1nc(C(=O)OCC(=O)N2c3ccccc3CC2C)c2ccccc2c1=O (stereo not drawn) | -0.818% |
| O=C(O)CCCCc1nc2ccccc2s1 | -1.61% |
| C=CCc1c(C)nc2cc(-c3ccccc3)[nH]n2c1=O | 45.5% (active) |
| Cc1ccc([C@H]2N[C@]3(CCCN(Cc4ccccc4)C3=O)[C@H]3C(=O)N(Cc4ccccc4)C(=O)[C@@H]23)cc1 | -1.11% |
| CCC(CC)C(C(=O)NC1CCCC1)N1CCN(c2cc(C)nc3ccccc23)CC1 (stereo not drawn) | -1.19% |
| CCOC(=O)N1CCN(C(=O)C[C@H]2C[C@@]3(C(=O)OC)C(=C[C@H](C4CCCC4)O[C@@H]3C)N(Cc3ccccc3)C2=O)CC1 | -4.54% |
| CCOC(=O)N1CCN(C(=O)c2ccccc2N(Cc2ccccc2)S(=O)(=O)c2ccc(OC)cc2)CC1 | -3.31% |
| COCOc1cccc(CN2CCC(C)(Oc3ccc(SC)cc3)C2)c1 (stereo not drawn) | 0.071% |
| CC(C)CNc1cccc2c1S(=O)(=O)N[C@H](C)CO2 | -4.07% |
| O=C(NCc1ccc(F)cc1)c1cc(C2CCCCN2C(=O)c2ccccn2)on1 (stereo not drawn) | -0.749% |
| COc1cc(/C=C2/C(=O)ON=C2C)ccc1OCc1cccc(F)c1 | 13.4% |
| O=C(C(=O)N1CCC(CNC(=O)c2cccnc2Cl)CC1)c1cccs1 | 2.94% |
| Nc1ncnc2c1ncn2C1OC(CO)CC1O (stereo not drawn) | 0.661% |
| O=C(COc1ccc2oc3c(c2c1)CCCC3)Nc1ccccn1 | 39.6% (active) |
| O=C(CSC(=S)N1CCOCC1)c1ccccc1 | 9.4% |
| O=C(O)c1ccc2c(c1)C(=O)N(NC(=O)c1ccc(O)cc1)C2=O | -0.273% |

| SMILES | activation |
| --- | --- |
| COc1ccc(N=Nc2ccc(O)c(P(=O)(c3ccccc3)c3ccccc3)c2)cc1 | 1.19% |
| O=C1Oc2ccccc2C(=O)/C1=C/c1ccccc1O | -4.19% |
| CCCn1c(N)c(C(=O)CSc2nnc3n2CCCCC3)c(=O)[nH]c1=O | 44.1% (active) |
| CC1(C(=O)Nc2cccnc2)Cc2c(-c3ccccc3)ccnc2O1 (stereo not drawn) | -1.45% |
| CCOC(=O)c1c(NC(=S)SC)sc(C(=O)N2CCc3ccccc3C2)c1C | -0.956% |
| CCNc1nc(-c2cc3ccccc3o2)cs1 | 55.9% (active) |
| C=CC[C@]12C[C@@]3(O[C@H](c4ccc(C(F)(F)F)cc4)N=C3C[C@H](c3ccc(OC)cc3)[C@H]1C)N(C1CCN(Cc3ccccc3)CC1)C2=O | -5.8% |
| CC(=O)Nc1cccc(-c2csc(Nc3cccc(C)n3)n2)c1 | 26.8% |
| Cc1cc2nc(-c3ccc(F)cc3)c(Cc3ccsc3)n2c(C)c1Br | -0.642% |
| COc1cc(OC)cc(-c2c(-c3ccc(F)cc3)c3cc(-c4ccc5cc[nH]c5c4)ccc3n2C)c1 | -17.5% |
| CCOC(=O)C1=C(CC)Nc2ccccc2N=C1N | 38.3% (active) |
| CN(C)c1ccc(CNC23CN4CN(CN(C4)C2)C3)cc1 | 35.9% (active) |
| COc1ccc2oc(N)nc2c1 | 2.19% |
| Cc1ccc(C(=O)NNC(=O)c2ccc3c(c2)OCCO3)cc1 | 43.9% (active) |
| c1ccc2sc(NN=C3CCCC3)nc2c1 | 52.4% (active) |
| Cn1c(-c2ccc(F)cc2)cc2onc(-c3ccccc3Cl)c2c1=O | 53.3% (active) |
| COc1ccc(CC(N)c2csc(NC(=O)Nc3ccc(C(C)C)cc3)n2)cc1 (stereo not drawn) | 0.986% |
| Cc1cccc(N2C(=O)c3ccc(C(=O)Nc4cccc(C(=O)O)c4)cc3C2=O)c1 | 3.97% |
